Screening data as filed in PubChem.
Shown are actives, neighbours in structure and some others; about 4.3% of the full set was active somewhere.
esBAF inh: Bmi1 luciferase reporter increase in mESCs, primary screen, esBAF inhibitor project, mouse ES cells, Bmi1 luciferase knock-in, single point; 24 h; 100% = twice the neutral-well signal; reporter increase, % at 12.5 µM; 350,000 compounds, 2% hits; AID 602393, 2012; in the data active = activation above about 40%;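 also: 0% = median of the plate's neutral control wells and 100% = double that signal; a rise in the Bmi1 reporter signal indicates esBAF inhibition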
FGF22 binding: binders of human FGF22 protein, primary screen, FGF22 synaptogenesis inhibitor project, biophysical, thermal shift, single point | Fibroblast growth factor 22 (Homo sapiens), Q9HCT0 | recombinant FGF22 thermal shift, SYPRO orange fluorescence; percent of sucrose octasulfate shift, DMSO zero | activity (Tm shift, normalised), % at 9.99 µM | 340,000 compounds, 1.5% hits;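 active = mean Tm shift, scaled 0 neutral to 100 positive control, at about 1.3% or above, every replicate too, limit read from the data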
Wnt bcat act: Wnt/beta-catenin pathway activators, primary screen, cell-based, plate reader, single point | activation, % at 9.35 µM | 300,000 compounds, 1.2% hits | Wnt/beta-catenin reporter cell assay, activator; in the data active = activation above about 30%, passing the limit was not always enough;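 also: 0% = neutral control wells and 100% = positive control wells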
MLL AF4-AF9 inh: inhibitors of AF4 peptide binding to AF9, primary screen, biochemical, AlphaScreen, biotin-AF4 peptide, FLAG-AF9, single point. 350,000 compounds, 0.47% hits. Protein AF-9 (Homo sapiens), P42568. inhibition, % at 10 µM;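 active = every replicate reaching a set inhibition limit, whatever the replicate mean, cut at about 25% in these data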;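 also: 0% = plate neutral control median and 100% = total signal loss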
Target sequence (P42568 whole entry, looked up): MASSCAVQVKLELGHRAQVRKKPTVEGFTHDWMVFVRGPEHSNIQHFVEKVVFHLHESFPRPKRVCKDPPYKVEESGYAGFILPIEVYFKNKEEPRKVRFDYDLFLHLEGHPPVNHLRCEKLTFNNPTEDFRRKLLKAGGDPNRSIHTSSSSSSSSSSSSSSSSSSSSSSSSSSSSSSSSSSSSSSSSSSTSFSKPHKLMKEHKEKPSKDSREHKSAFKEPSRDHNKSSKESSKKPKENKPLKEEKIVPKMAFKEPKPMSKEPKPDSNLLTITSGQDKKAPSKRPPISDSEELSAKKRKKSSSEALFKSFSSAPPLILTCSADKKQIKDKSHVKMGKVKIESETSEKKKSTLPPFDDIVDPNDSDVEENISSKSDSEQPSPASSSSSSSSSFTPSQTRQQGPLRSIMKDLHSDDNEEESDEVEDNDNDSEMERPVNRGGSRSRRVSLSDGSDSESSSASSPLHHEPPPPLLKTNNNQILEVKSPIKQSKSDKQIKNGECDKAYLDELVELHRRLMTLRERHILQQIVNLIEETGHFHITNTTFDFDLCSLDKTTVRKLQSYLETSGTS
MITF TRPM1 HTS: activators of MITF-driven TRPM1 promoter reporter, primary screen, cell-based, SK-MEL-5, luciferase, single point; SK-MEL-5 TRPM1-promoter luciferase, 24 h; % of positive control, neutral wells = 0; activation, % at 12.5 µM; 300,000 compounds, 0.75% hits; AID 588334, 2011;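 active = mean activation of at least 80% with every replicate also reaching 80%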;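 also: 0% = neutral control wells and 100% = parthenolide positive control wells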
SMARCA2 activ: SMARCA2 (BRM) function activators, primary screen, cell-based, luminescence, high throughput; MG213 cells, MMTV-luciferase reporter, dexamethasone, overnight; activation, % at 9.1 µM; 370,000 compounds, 1% hits; in the data active = activation above about 7.8%;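 also: 0% = vehicle wells and 100% = reference activator wells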
The depositor's hits bear a star.

Cn1/c(=N/NC(=O)c2ccccc2Br)sc2ccccc21 was read as FGF22 binding 0, Wnt bcat act 51*, MLL AF4-AF9 inh -8, MITF TRPM1 HTS 48 and SMARCA2 activ 4.
COc1cccc2cc(C(=O)OCC(=O)N3CC(C)OC(C)C3)c(=O)oc12 (stereo not drawn) was read as esBAF inh 64*, FGF22 binding 0, Wnt bcat act -2, MLL AF4-AF9 inh -4, MITF TRPM1 HTS 63 and SMARCA2 activ 3.
Screening CO[C@H]1CN(C)C(=O)c2cc(NC(=O)NC(C)C)ccc2OC[C@@H](C)N(C(=O)CC2CC2)C[C@H]1C returned esBAF inh -1, FGF22 binding 0 and MLL AF4-AF9 inh 2.
CC(C)(C)c1ccc(OCCNC(=O)Cc2ccc(F)cc2)cc1 was read as FGF22 binding 1.6*, Wnt bcat act -1, MLL AF4-AF9 inh 0, MITF TRPM1 HTS 19 and SMARCA2 activ -5.
OC(c1ccccc1)C(Nc1ccccn1)c1ccccc1 (stereo not drawn) was read as esBAF inh 7, FGF22 binding 0, Wnt bcat act -2, MLL AF4-AF9 inh -1, MITF TRPM1 HTS 6 and SMARCA2 activ -3.
For CCOC(=O)c1ccc(NC(=O)c2ccccc2[N+](=O)[O-])cc1 the results were esBAF inh 73*, Wnt bcat act 9, MITF TRPM1 HTS 54 and SMARCA2 activ -2.
CCCCCCCCN1C(=O)[C@@H](CC(=O)N2CCSCC2)C[C@@]2(C(=O)OC)C1=C[C@H](C1CCCC1)O[C@@H]2C was read as FGF22 binding 0, Wnt bcat act -10, MLL AF4-AF9 inh -1 and SMARCA2 activ -4.
`CC1=CC(C)C2(CO)COC(c3cccnc3)C1C2C` (stereo not drawn) gave FGF22 binding 43*, Wnt bcat act -5, MLL AF4-AF9 inh 0, MITF TRPM1 HTS 17 and SMARCA2 activ -3.
Screening Cc1ccc(C(=O)Nc2ccc3c(c2)OCO3)o1 returned esBAF inh 48*, MITF TRPM1 HTS 13 and SMARCA2 activ 3.
O=C(c1sc2cc([N+](=O)[O-])ccc2c1Cl)N1CCCCC1 was read as esBAF inh 33, Wnt bcat act -1, MITF TRPM1 HTS 9 and SMARCA2 activ -2.
`O=c1oc2cc(O)ccc2cc1-c1ccccc1` gave esBAF inh 36, FGF22 binding 0, Wnt bcat act 0, MLL AF4-AF9 inh -5, MITF TRPM1 HTS 44 and SMARCA2 activ 4.
For O=C(NC(=S)Nc1ccccn1)c1ccc(-c2ccccc2)cc1 the results were FGF22 binding 0, Wnt bcat act -1, MLL AF4-AF9 inh 2, MITF TRPM1 HTS 117* and SMARCA2 activ 0.
For CC(C)C(=O)Nc1cccc(NC(=S)NC(=O)c2ccc(Cl)cc2)c1 the results were esBAF inh 34 and SMARCA2 activ -3.
Cc1cccc(-c2cc3nc(C)cc(C)n3n2)c1 was read as esBAF inh 66*, FGF22 binding 0, Wnt bcat act -1, MLL AF4-AF9 inh -3, MITF TRPM1 HTS 28 and SMARCA2 activ 5.
For C[C@H](CO)N1C[C@H](C)[C@H](CN(C)Cc2ccc(C(=O)O)cc2)Oc2c(NS(=O)(=O)c3ccccc3)cccc2C1=O the results were esBAF inh -2, FGF22 binding 0 and MLL AF4-AF9 inh -2.
Screening Cc1ccc(C(=O)N2CCCC2)cc1S(=O)(=O)N1CCOCC1 returned FGF22 binding 0, Wnt bcat act -1, MLL AF4-AF9 inh -5, MITF TRPM1 HTS 4 and SMARCA2 activ -1.
For CSc1ncccc1C(=O)OCC(=O)c1cc(C)n(C)c1C the results were esBAF inh 25, FGF22 binding 0, Wnt bcat act 53*, MLL AF4-AF9 inh 3, MITF TRPM1 HTS 92* and SMARCA2 activ 0.
For CCCC(=O)Nc1ccc(C(=O)Nc2cccc(OC)c2)cc1 the results were FGF22 binding 0, Wnt bcat act 21, MLL AF4-AF9 inh -1, MITF TRPM1 HTS 25 and SMARCA2 activ 1.
Screening CCCC#Cc1ccc2c(c1)O[C@H](CN(C)C)[C@H](C)CN([C@H](C)CO)S2(=O)=O returned esBAF inh -2, FGF22 binding 0 and MLL AF4-AF9 inh 1.
`C[C@@H]1CN([C@H](C)CO)C(=O)c2cc(-c3ccncc3)cnc2O[C@H]1CN(C)C(=O)Cc1ccccn1` gave esBAF inh -5, FGF22 binding 0 and MLL AF4-AF9 inh -3.
Cc1cc(O)c(NC(=O)c2ccc(Br)o2)cc1C was read as esBAF inh 67*, Wnt bcat act inconclusive, MITF TRPM1 HTS 54 and SMARCA2 activ 5.
For COc1ccc(CCN2CC(C(=O)N3CCC(OC)CC3)CCC2=O)cc1 (stereo not drawn) the results were esBAF inh 4, FGF22 binding 0, Wnt bcat act 0, MLL AF4-AF9 inh 0, MITF TRPM1 HTS 7 and SMARCA2 activ -1.
`CC1(Cc2ccc(C(F)(F)F)nc2)C(=O)Nc2cc(-c3ccccc3Cl)ccc21` (stereo not drawn) gave esBAF inh -5, FGF22 binding 43*, Wnt bcat act -6, MLL AF4-AF9 inh -5 and SMARCA2 activ -4.
For O=C(NCCc1ccccc1)C(=O)NCC1CCCN1S(=O)(=O)c1cccs1 (stereo not drawn) the results were esBAF inh 4, FGF22 binding 0, Wnt bcat act -3, MLL AF4-AF9 inh inconclusive, MITF TRPM1 HTS -2 and SMARCA2 activ 1.
Screening C[C@@H]1CN([C@@H](C)CO)C(=O)Cc2cc(NC(=O)Nc3ccccc3)ccc2O[C@H]1CN(C)Cc1ccccc1 returned esBAF inh 2, FGF22 binding 0 and MLL AF4-AF9 inh 11.
`COc1ccc2c3c([nH]c2c1)[C@H](CO)N(C(=O)Nc1ccc(F)cc1)CC31CCN(Cc2cc(-c3ccccc3)on2)CC1` gave FGF22 binding 1 and MLL AF4-AF9 inh -1.
`O=C(O)c1ccccc1CSc1nc2ccccc2n1Cc1ccccc1C(=O)O` gave FGF22 binding 44*, Wnt bcat act -2, MLL AF4-AF9 inh -2, MITF TRPM1 HTS -2 and SMARCA2 activ 1.
COC(=O)[C@@H]1[C@@H](CO)[C@@H]2Cn3c(ccc(-c4ccccc4F)c3=O)[C@@H]2N1CC1CCCC1 was read as esBAF inh 2, FGF22 binding 0 and MLL AF4-AF9 inh -2.
For CCOC(=O)c1oc2c(c1C)C(=O)CCC2 the results were Wnt bcat act 1, MITF TRPM1 HTS -8 and SMARCA2 activ -3.
For COC(=O)c1nc2cc3c(cc2c(C)c1C(=O)OC)OCO3 the results were esBAF inh 6 and SMARCA2 activ 1.
